Measured values: PubChem BioAssay (NCI)
About 79,000 compounds went through this panel and 15% of them were active in at least one assay; those are over-represented in the sample as a whole. Cut-off read from the data, not from the text of the source: active = growth inhibition above about 70%; inactive = the rest. Where a SMILES comes first, the peptide text is derived from it. [ ]: non-standard residue; d: D form. Ac5c = NC1(C(=O)O)CCCC1

How the values were obtained:
[1] = NCI Yeast Anticancer Drug Screen. Data for the rad50 strain (AID 155);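 note: 0% = growth of vehicle-only cultures of the same strain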; conditions: S. cerevisiae rad50 strain growth inhibition; at 50.0 µM; hits give high values
In short: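 Genetically altered yeast (DNA repair pathway); compound treatment; growth inhibition vs vehicle ctrl.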

[2] = NCI Yeast Anticancer Drug Screen. Data for the mec2-1 strain (AID 157); conditions: S. cerevisiae mec2-1 strain, at 50.0 µM, hits give high values
In short: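 mec2-1 yeast strain, carrying an alteration in DNA damage repair or cell cycle control, was exposed to compounds; growth inhibition was measured relative to vehicle-treated controls.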

[3] = NCI Yeast Anticancer Drug Screen. Data for the sgs1 mgt1 strain (AID 161);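 note: 0% = growth of cultures given vehicle only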; conditions: S. cerevisiae sgs1 mgt1 strain, at 50.0 µM, hits give high values
In short: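 Growth of a repair-deficient yeast mutant was monitored after compound treatment and expressed as inhibition relative to vehicle-treated cultures.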

[4] = NCI Yeast Anticancer Drug Screen. Data for the cln2 rad14 strain (AID 165);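 note: 0% = growth equal to vehicle treated cultures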; conditions: S. cerevisiae cln2 rad14 strain, at 50.0 µM, hits give high values
In short: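 Yeast carrying cln2 and rad14 alterations (cell cycle control and DNA damage repair) were exposed to compounds. Growth inhibition was measured against vehicle-treated controls.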

[5] = NCI Yeast Anticancer Drug Screen. Data for the bub3 strain (AID 167); conditions: S. cerevisiae bub3 mutant strain, at 50.0 µM, hits give high values
In short: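 Yeast carrying a defined mutation is treated with each compound, and growth is compared with that of vehicle-exposed cells to give inhibition.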

[6] = NCI Yeast Anticancer Drug Screen. Data for the mlh1 rad18 strain (AID 175); conditions: S. cerevisiae mlh1 rad18 strain growth inhibition; at 50.0 µM; hits give high values
In short: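 Growth inhibition of the yeast strain was measured after compound exposure and expressed relative to vehicle-treated controls. The strain carries defined defects in DNA damage repair.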

Measured: growth inhibition

CCOc1ccc(N=C2NC(=O)C(CC(=O)Nc3ccc(Cl)cc3Cl)S2)cc1 (configuration not stated)
inactive: [1] 15% | [2] 15.3% | [3] -7.4% | [4] -51.9% | [5] -6% | [6] 27.2%

O=S(=O)([O-])[O-].O=c1[nH]cnc2[nH]ncc12.O=c1[nH]cnc2[nH]ncc12.[Cu+2]
inactive: [1] -22.1% | [2] -7.95% | [3] -47.2% | [4] -32% | [5] -18.7% | [6] -18.1%

CO[C@H]1CC2CC1C1C3=C(NC21)C1(O)C[C@H]2CN(CC3)C1C[C@@H]2C(C)CO (some centres not stated)
inactive: [1] -3.6% | [2] 9.9% | [3] 2.75% | [4] -0.15% | [5] 1.45% | [6] -23.6%

Cc1cc2c(c3c1c(=O)c1ccccc1n3C)C=CC(C)(C)O2
inactive: [1] -5.05% | [2] -0.2% | [3] 9.95% | [4] 3.35% | [5] 14.4% | [6] -8.9%

COc1cc(/C=C/Cc2cc3c(cc2O)OCO3)cc(OC)c1OC
inactive: [1] 0.7% | [2] -15.6% | [3] 0.55% | [4] -21.6% | [5] -1.9% | [6] 0.75%

CCOCN1COCN(C)C1=O
inactive: [1] 8.1% | [2] -6.55% | [3] -6.45% | [4] 13.3% | [5] 20.1% | [6] 3.95%

N#Cc1nc(/C=C/c2nc(C#N)c(N)o2)oc1N
inactive: [1] -34.5% | [2] -28.7% | [3] -5.25% | [4] 9.25% | [5] 8.4% | [6] -0.95%

COC(=N)c1nnn(-c2ccccc2)n1
inactive: [1] -8.6% | [2] -8% | [3] -5.05% | [4] -16.1% | [5] 2.05% | [6] -17.9%

NC1(C(=O)NC2(C(=O)O)CCCC2)CCCC1 (H-[Ac5c]-[Ac5c]-OH)
inactive: [1] 8.75% | [2] 2.85% | [3] 0.8% | [4] -6.65% | [5] -42.9% | [6] 40.4%

CCCCOC(=O)C(C)OC(=O)Nc1ccccc1 (configuration not stated)
inactive: [1] 5.85% | [2] 23.4% | [3] 16.1% | [4] -52.6% | [5] 18.6% | [6] 12%

O=S1(=O)C(c2ccccc2)C(N2CCCCC2)C1C1CC2c3ccccc3C1c1ccccc12 (configuration not stated)
inactive: [1] 19.5% | [2] 32.6% | [3] 2.9% | [4] -28% | [5] 28.9% | [6] 30.2%

O=C1NCC2(CCCCCC2)O1
inactive: [1] 5.15% | [2] -0.65% | [3] 13.2% | [4] 4.95% | [5] -3.9% | [6] 6.15%

COC(=O)C(=O)C1(C)CCc2c(ccc3ccc(OC)cc23)C1=O (configuration not stated)
inactive: [1] -32.8% | [2] -3.1% | [3] -5.9% | [4] -31.9% | [5] 19.9% | [6] -5.65%

CCC(C)c1ccc(CCO)cc1 (configuration not stated)
inactive: [1] 27.2% | [2] 2.4% | [3] -10.2% | [4] 10% | [5] -6.65% | [6] 4.45%

O=C(NC12CC3CC(CC(C3)C1)C2)C(=O)c1c[nH]c2ccccc12
inactive: [1] 8.5% | [2] 14.2% | [3] 8.1% | [4] 24.6% | [5] 23.6% | [6] 11.4%

COc1c2c(cc3occ(-c4ccc(CC=C(C)C)cc4)c(=O)c13)OC(C)(C)C=C2
inactive: [1] -3.8% | [2] -11.6% | [3] -3% | [4] -24.8% | [5] -12.4% | [6] -35.5%

NC(=O)CC[n+]1ccc(C(=O)O)cc1
inactive: [1] -21.8% | [2] -31.7% | [3] -6.1% | [4] 0.4% | [5] -25.1% | [6] -5.05%

CCOC(=O)c1cc(NC(C)=O)c(C)n1C
inactive: [1] -5.4% | [2] 8.6% | [3] -3.45% | [4] -26.6% | [5] 11.1% | [6] 16.4%

N#Cc1ccc(NN=NCCCCCl)cc1
inactive: [1] 8.85% | [2] -8.3% | [3] 14.8% | [4] 3.05% | [5] -6.7% | [6] 2.6%

O=C(OCOC(=O)N1CCOCC1)N1CCOCC1
inactive: [1] 2.3% | [2] -7.25% | [3] 1% | [4] 17.6% | [5] -1.9% | [6] -5.2%

NC(=O)c1ccc(Cl)cc1C(N)=O
inactive: [1] -6.55% | [2] 17.9% | [3] 7.1% | [4] -24.1% | [5] -0.05% | [6] -2.25%

O=C(O)CCC(=O)NC1c2ccccc2Oc2ccccc21
inactive: [1] -5.9% | [2] -1.75% | [3] 11.6% | [4] -10.2% | [5] 7.85% | [6] 5.95%

CC12CCC(CC1)C(C)(C)N=C(N)S2
inactive: [1] -3.1% | [2] -10.8% | [3] -2.75% | [4] -18% | [5] -11.2% | [6] -20%

OC1CCCSC1 (configuration not stated)
inactive: [1] 18.1% | [2] -15.9% | [3] 12.8% | [4] 4.75% | [5] 16.6% | [6] 27.9%

C#CC(C)(O)CCCCCCC (configuration not stated)
inactive: [1] 18.3% | [2] -27.1% | [3] 4% | [4] -22.8% | [5] -12.4% | [6] 5%

Cc1cc(C)c(F)c(C)c1N
inactive: [1] -32.5% | [2] 17.6% | [3] -22% | [4] -19.4% | [5] -22.1% | [6] -4.3%

O=S(=O)(c1ccccc1)C1CCCCC1I (configuration not stated)
inactive: [1] 45.9% | [2] 3.5% | [3] 21.4% | [4] -30.5% | [5] 23.7% | [6] 18.8%

Oc1cccc(C=NCCN=Cc2cccc(O)c2O)c1O.[Fe]
inactive: [1] -9.35% | [2] -5.7% | [3] 4.65% | [4] -39.7% | [5] 13.2% | [6] 1.15%

COC12C=CC(CC1)C1C(=O)C=CC(=O)C12 (configuration not stated)
inactive: [1] -36.5% | [2] -31.4% | [3] -4.7% | [4] -39.3% | [5] -24.2% | [6] -21.4%

Nc1cn(C2CC(O)C(CO)O2)c(=O)[nH]c1=O (configuration not stated)
inactive: [1] 0% | [2] -1.9% | [3] -2.5% | [4] 1% | [5] -4.4% | [6] -9.05%

CC(C=O)C1CCCCC1 (configuration not stated)
inactive: [1] 9.15% | [2] 10.1% | [3] 0.6% | [4] 7.4% | [5] 8.95% | [6] 5.6%

Cc1ccc(OCC2OC(n3cnc4nc(Nc5ccc(Cl)c(Cl)c5)nc(Cl)c43)CC2Oc2ccc(C)cc2)cc1 (configuration not stated)
inactive: [1] 6.9% | [2] 10.8% | [3] -40.2% | [4] 14.1% | [5] -20.3% | [6] -33%

NC(CO)C(=O)NCC(=O)O (configuration not stated)
inactive: [1] -29.5% | [2] 5.75% | [3] -30.2% | [4] -79.5% | [5] -18.2% | [6] -23.9%

CCOC(=O)Nc1c2ccccc2c(NC(=O)OCC)c2cc(Cl)ccc12
inactive: [1] 4.2% | [2] -1.75% | [3] 3.75% | [4] 3.25% | [5] 2.85% | [6] 19.8%

Cc1c(COC(=O)NC(C)C)c(COC(=O)NC(C)C)c(-c2ccccc2)n1-c1ccccc1
inactive: [1] -16% | [2] -1.95% | [3] 13.8% | [4] -8.1% | [5] -14.1% | [6] 64.2%

O=C(O)CN1C(=O)C2C3c4ccccc4C(c4ccccc43)C2C1=O (configuration not stated)
inactive: [1] -5.65% | [2] -4.7% | [3] 1.25% | [4] -26.6% | [5] -19.6% | [6] 0%

COC(=O)C12C3C4C1C1C2C3C41C(=O)OC(C)(C)C (configuration not stated)
inactive: [1] 18% | [2] 1.35% | [3] 9.2% | [4] 4.5% | [5] 23.9% | [6] 15.2%

NC(=O)NC(=O)/C=C/C(=O)O
inactive: [1] 3.75% | [2] -12.9% | [3] -4.15% | [4] -12.4% | [5] 9.7% | [6] -3.2%

CCCCC(CCCC)NCC(C)OC(=O)c1ccc(N)cc1 (configuration not stated)
inactive: [1] 20.6% | [2] -2.35% | [3] 0.5% | [4] -26.8% | [5] -6% | [6] 16.3%

CN(C)c1ccc(/C(=N\O)c2cc[n+](C)cc2)cc1
inactive: [1] -28.6% | [2] -23.4% | [3] -13.2% | [4] -34.5% | [5] -0.6% | [6] 0.85%

O=C(COc1ccc(Cl)c(Cl)c1)NCc1cccc([N+](=O)[O-])c1
inactive: [1] 4.9% | [2] -15.8% | [3] -8.4% | [4] 2.2% | [5] 14.9% | [6] 34%

CCCCCCCCCCCCCCCCCCCCOC1OC(COC(C)=O)C(OC(C)=O)C(OC(C)=O)C1OC(C)=O (configuration not stated)
inactive: [1] -21.3% | [2] -14.2% | [3] -16.9% | [4] 12% | [5] -5.7% | [6] -20.4%
